Test results taken from PubChem BioAssay (Tox21).
Records with an inconclusive call do not appear. Activity calls are given as the source filed them. Unless noted, calls come from the whole dose curve; as a rule, active = well fitted curve in the direction sought with a large enough effect in the repeat runs; inconclusive = weak or mixed curves; inactive = no such curve, though single readings can be large; an effect the other way counts as inactive or inconclusive.

Legend:
[1] = qHTS assay to identify small molecule that activate the aryl hydrocarbon receptor (AhR) signaling pathway - cell viability counter screen (AID 743086);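 note: HepG2 liver cells carrying the AhR DRE luciferase reporter; series mostly up to about 70 µM; nearly all actives have a fitted effect of over 45% in size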
How it was run: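 HepG2-AhR-luc (HG2L7.5c1) cells, 4000/well, were preincubated 5 h at 37C, exposed to compound in qHTS format for 24 hr at 37C, then given CellTiter-Fluor for 30 min; viability was read as fluorescence in the reporter wells.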

[2] = molecular target: Peroxisome proliferator-activated receptor gamma (Homo sapiens) (UniProt P37231); test: qHTS assay to identify small molecule agonists of the peroxisome proliferator-activated receptor gamma (PPARg) signaling pathway (AID 743094; active = well fitted activation curve with a large enough effect in the signal ratio in the repeat runs, not every such curve was filed as active; the % refers to the signal ratio)
How it was run: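 Cells from the PPARg UAS-bla HEK293H line are plated and incubated 5 h at 37C. Compounds in DMSO are pinned in and left 17 h at 37C. LiveBLAzer B/G substrate is then added for 1 h at room temperature before fluorescence is measured.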

[3] = molecular target: Peroxisome proliferator-activated receptor gamma (Homo sapiens) (UniProt P37231); test: qHTS assay to identify small molecule antagonists of the peroxisome proliferator-activated receptor gamma (PPARg) signaling pathway (AID 743191; calls by dose curve; note: series mostly up to about 63 µM; nearly all actives have a fitted effect of over 30% in size)
How it was run: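 GeneBLAzer PPARg UAS-bla HEK293H cells carrying a UAS-driven beta-lactamase reporter were plated at 3000 cells/well, preincubated 5 h at 37C, then given compound for 17 h at 37C; LiveBLAzer B/G FRET substrate was read after 1 h at room temperature.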

[4] = qHTS assay to identify small molecule antagonists of the peroxisome proliferator-activated receptor gamma (PPARg) signaling pathway - cell viability counter screen (AID 743194); note: nearly all actives have a fitted effect of over 55% in size
How it was run: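 PPARg-UAS-bla HEK293H cells were plated, rested 5 h at 37 C, then treated with compounds plus rosiglitazone (50 nM final) for 17 h at 37 C; viability was then read by CellTiter-Glo luminescence after 30 min at room temperature.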

[5] = qHTS assay for small molecule agonists of the antioxidant response element (ARE) signaling pathway - cell viability counter screen (AID 743203; calls by dose curve; note: nearly all actives have a fitted effect of over 55% in size)
How it was run: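 Cytotoxicity was tested in parallel with the ARE reporter screen. ARE-bla HepG2 cells were exposed to compounds for 16 hrs, and viability was taken from CellTiter-Glo luminescence.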

[6] = qHTS assay for small molecule activators of the heat shock response signaling pathway - cell viability counter screen (AID 743209); note: nearly all actives have a fitted effect of over 50% in size
How it was run: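 Cytotoxicity counter screen run in parallel with the HSE beta-lactamase reporter, using the same wells. HeLa HSE-bla cells received compound for 5 h at 37 C; ATP-based CellTiter-Glo luminescence was measured after 30 min at room temperature.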

[7] = qHTS assay to identify small molecule agonists of the peroxisome proliferator-activated receptor delta (PPARd) signaling pathway - cell viability counter screen (AID 743211); note: nearly all actives have a fitted effect of over 55% in size
How it was run: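 PPARd-bla HEK293H cells (UAS-beta-lactamase reporter) were treated with compounds for 17 h at 37 C. Viability was then read in the same wells by CellTiter-Glo luminescence after 30 min at room temperature.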

[8] = molecular target: Peroxisome proliferator-activated receptor delta (Homo sapiens) (UniProt Q03181); test: qHTS assay to identify small molecule agonists of the peroxisome proliferator-activated receptor delta (PPARd) signaling pathway (AID 743212; calls by dose curve)
How it was run: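 Cells expressing a UAS-driven beta-lactamase reporter (PPARd-bla HEK293H) were given test compounds after a 5 h settle and kept at 37 C. Reporter activity was then measured as FRET fluorescence using LiveBLAzer B/G substrate.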

[9] = qHTS assay to identify small molecule antagonists of the peroxisome proliferator-activated receptor delta (PPARd) signaling pathway - cell viability counter screen (AID 743213); note: nearly all actives have a fitted effect of over 50% in size
How it was run: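 PPARd-bla HEK293H cells were treated with compounds plus agonist L165041 (300 nM final) for 17 h at 37 C. Viability was then read in the same wells by CellTiter-Glo luminescence after 30 min at room temperature.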

[10] = molecular target: Peroxisome proliferator-activated receptor delta (Homo sapiens) (UniProt Q03181); test: qHTS assay to identify small molecule antagonists of the peroxisome proliferator-activated receptor delta (PPARd) signaling pathway (AID 743215; active = well fitted inhibition curve with a large enough effect in the signal ratio in the repeat runs, not every such curve was filed as active; the % refers to the signal ratio;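 note: cells stimulated with agonist L165041 at 300 nM final during compound exposure; series mostly up to about 62 µM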)
How it was run: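 Cells: HEK293H with a UAS-driven beta-lactamase reporter responsive to PPARd. Compounds were co-added with L165041 (300 nM, final) and incubated 17 h at 37 C before a 2 h room-temperature FRET substrate step and fluorescence reading.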

[11] = qHTS assay to identify small molecule agonists of the farnesoid-X-receptor (FXR) signaling pathway - cell viability counter screen (AID 743218); note: nearly all actives have a fitted effect of over 45% in size
How it was run: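 Cells were seeded, left 5 h at 37 C and 5% CO2, then dosed with compound in DMSO for 16 h. After the beta-lactamase FRET read, CellTiter-Glo was added and luminescence measured 30 min later.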

[12] = qHTS assay to identify small molecule antagonists of the farnesoid-X-receptor (FXR) signaling pathway - cell viability counter screen (AID 743221; active = well fitted cell-killing curve with a large enough effect in the repeat runs, not every such curve was filed as active; note: nearly all actives have a fitted effect of over 50% in size)
How it was run: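 FXR-UAS-bla HEK 293T cells were treated with test compounds plus chenodeoxycholic acid (50 uM final) for 16 h at 37 C. Cell viability in the same wells was then read as CellTiter-Glo luminescence after 30 min at room temperature.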

[13] = qHTS assay to identify small molecule antagonists of the vitamin D receptor (VDR) signaling pathway - cell viability counter screen (AID 743225); note: nearly all actives have a fitted effect of over 50% in size
How it was run: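 VDR-bla HEK 293T cells, 4 h pre-incubation at 37C, then compound plus 1-alpha,25-dihydroxyvitamin D3 (3 nM final) for 16 h. After the beta-lactamase FRET read, CellTiter-Glo was added to the same wells; luminescence after 30 min at room temperature.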

[14] = molecular target: Vitamin D3 receptor (Homo sapiens) (UniProt P11473); test: qHTS assay to identify small molecule agonists of the vitamin D receptor (VDR) signaling pathway (AID 743222; calls by dose curve)
How it was run: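 Cells carrying a VDR-driven beta-lactamase reporter are seeded at 2,000 per well and rested 4 h. Compounds in DMSO are added for 16 h at 37C, and FRET substrate fluorescence is measured after 2 h at room temperature.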

[15] = qHTS assay for small molecule activators of the heat shock response signaling pathway (AID 743210; active = well fitted activation curve with a large enough effect in the signal ratio in the repeat runs, with a control signal flat, not every such curve was filed as active; the % refers to the signal ratio;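 note: HeLa cells with beta-lactamase reporter driven by heat shock elements; series mostly up to about 63 µM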)
How it was run: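 Activation of heat shock element-controlled beta-lactamase expression is measured in HeLa cells by LiveBLAzer FRET fluorescence, with compound exposure lasting 5 h at 37 C and substrate loading 2.5 h at room temperature.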

[16] = qHTS assay to identify small molecule agonists of the vitamin D receptor (VDR) signaling pathway - cell viability counter screen (AID 743224)
How it was run: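 Cells: VDR-bla, 2,000/well, settled 4 h. Treatment: compounds in DMSO, 16 h, 37C/5% CO2. Readout: CellTiter-Glo luminescence after 30 min RT.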

[17] = molecular target: Vitamin D3 receptor (Homo sapiens) (UniProt P11473); test: qHTS assay to identify small molecule antagonists of the vitamin D receptor (VDR) signaling pathway (AID 743223; active = well fitted inhibition curve with a large enough effect in the signal ratio in the repeat runs, not every such curve was filed as active; the % refers to the signal ratio)
How it was run: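 VDR-bla cells were plated, incubated 4 h at 37C, then given compound and 1alpha,25-dihydroxyvitamin D3 (3 nM final). After 16 h at 37C, LiveBLAzer B/G FRET substrate was added for 2 h at room temperature and fluorescence read.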

[18] = qHTS assay for small molecule agonists of the antioxidant response element (ARE) signaling pathway (AID 743202; active = well fitted activation curve with a large enough effect in the signal ratio in the repeat runs, not every such curve was filed as active; the % refers to the signal ratio)
How it was run: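 Steps: seed ARE-bla HepG2 cells (2,000/well); incubate 5 h at 37 C; add compounds by pin tool; incubate 16 h at 37 C; add FRET substrate; read fluorescence after 2 h at RT.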

[19] = molecular target: Bile acid receptor (Homo sapiens) (UniProt Q96RI1); test: qHTS assay to identify small molecule antagonists of the farnesoid-X-receptor (FXR) signaling pathway (AID 743217; active = well fitted inhibition curve with a large enough effect in the signal ratio in the repeat runs, not every such curve was filed as active; the % refers to the signal ratio)
How it was run: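 Cells carrying a UAS-driven beta-lactamase reporter (GeneBLAzer FXR-UAS-bla HEK 293T) were plated and rested 5 h at 37 °C. Compounds in DMSO were added alongside chenodeoxycholic acid agonist at 50 uM final and left 16 h at 37 °C before FRET substrate readout.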

[20] = molecular target: Bile acid receptor (Homo sapiens) (UniProt Q96RI1); test: qHTS assay to identify small molecule agonists of the farnesoid-X-receptor (FXR) signaling pathway (AID 743220; active = well fitted activation curve with a large enough effect in the signal ratio in the repeat runs, not every such curve was filed as active; the % refers to the signal ratio)
How it was run: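 FXR-UAS-bla HEK 293T cells carrying a UAS-driven beta-lactamase reporter were plated for 5 h at 37C/5% CO2, then exposed to DMSO-dissolved Tox21 10K compounds for 16 h at 37C. A LiveBLAzer B/G FRET substrate was loaded for 2 h at room temperature before fluorescence reading.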

Measured: Potency

Sequence of Bile acid receptor (Homo sapiens) (Q96RI1 whole entry, looked up): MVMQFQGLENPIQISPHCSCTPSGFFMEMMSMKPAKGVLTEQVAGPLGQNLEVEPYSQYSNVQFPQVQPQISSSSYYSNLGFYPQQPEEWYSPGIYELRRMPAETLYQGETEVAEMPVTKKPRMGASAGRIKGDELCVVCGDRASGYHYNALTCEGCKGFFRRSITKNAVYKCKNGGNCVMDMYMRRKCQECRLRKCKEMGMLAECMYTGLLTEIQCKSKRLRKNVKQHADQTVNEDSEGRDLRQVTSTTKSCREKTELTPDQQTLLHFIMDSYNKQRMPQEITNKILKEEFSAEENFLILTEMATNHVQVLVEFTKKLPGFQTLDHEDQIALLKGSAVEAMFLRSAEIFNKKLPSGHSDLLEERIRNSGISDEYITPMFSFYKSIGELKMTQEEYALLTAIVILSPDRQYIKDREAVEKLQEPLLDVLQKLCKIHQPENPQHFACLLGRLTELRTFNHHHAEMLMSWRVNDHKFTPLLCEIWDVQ
Sequence of Vitamin D3 receptor (Homo sapiens) (P11473 whole entry, looked up): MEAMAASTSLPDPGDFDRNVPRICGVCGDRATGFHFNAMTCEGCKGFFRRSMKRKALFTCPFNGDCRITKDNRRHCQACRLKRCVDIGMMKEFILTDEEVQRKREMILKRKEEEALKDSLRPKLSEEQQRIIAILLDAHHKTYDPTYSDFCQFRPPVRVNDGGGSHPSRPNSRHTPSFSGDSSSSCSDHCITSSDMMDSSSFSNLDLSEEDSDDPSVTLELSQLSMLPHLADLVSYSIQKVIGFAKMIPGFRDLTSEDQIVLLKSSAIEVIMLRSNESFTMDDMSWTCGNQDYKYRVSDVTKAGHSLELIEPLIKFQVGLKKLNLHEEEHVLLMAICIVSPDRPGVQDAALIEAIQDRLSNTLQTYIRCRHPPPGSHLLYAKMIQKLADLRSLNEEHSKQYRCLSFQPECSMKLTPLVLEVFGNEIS
Sequence of Peroxisome proliferator-activated receptor delta (Homo sapiens) (Q03181 whole entry, looked up): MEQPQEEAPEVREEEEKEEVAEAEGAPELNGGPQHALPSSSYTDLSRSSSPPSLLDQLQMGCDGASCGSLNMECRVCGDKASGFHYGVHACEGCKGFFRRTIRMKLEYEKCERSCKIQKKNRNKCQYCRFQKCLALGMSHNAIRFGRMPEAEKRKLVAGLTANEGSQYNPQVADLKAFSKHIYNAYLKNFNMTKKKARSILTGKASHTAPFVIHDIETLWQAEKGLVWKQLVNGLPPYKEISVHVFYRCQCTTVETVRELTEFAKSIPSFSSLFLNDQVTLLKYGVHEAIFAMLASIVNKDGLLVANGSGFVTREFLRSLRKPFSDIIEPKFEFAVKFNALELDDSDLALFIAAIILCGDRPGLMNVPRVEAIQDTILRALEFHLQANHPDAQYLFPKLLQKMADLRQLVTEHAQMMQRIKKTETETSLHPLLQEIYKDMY
Sequence of Peroxisome proliferator-activated receptor gamma (Homo sapiens) (P37231 whole entry, looked up): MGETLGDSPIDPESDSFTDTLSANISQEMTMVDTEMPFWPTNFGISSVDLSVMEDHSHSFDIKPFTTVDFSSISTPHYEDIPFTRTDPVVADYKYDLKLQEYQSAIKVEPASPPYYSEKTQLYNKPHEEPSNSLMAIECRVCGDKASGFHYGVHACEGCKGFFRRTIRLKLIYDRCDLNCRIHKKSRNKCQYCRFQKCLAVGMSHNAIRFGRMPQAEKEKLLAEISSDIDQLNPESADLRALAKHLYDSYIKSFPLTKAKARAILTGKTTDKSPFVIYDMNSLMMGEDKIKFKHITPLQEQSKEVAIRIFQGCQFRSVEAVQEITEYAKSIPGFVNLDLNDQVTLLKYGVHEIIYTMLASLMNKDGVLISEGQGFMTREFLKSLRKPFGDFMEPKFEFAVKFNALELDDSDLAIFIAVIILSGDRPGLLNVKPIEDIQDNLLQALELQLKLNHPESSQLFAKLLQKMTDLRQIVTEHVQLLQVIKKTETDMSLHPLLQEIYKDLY

Cc1ccccc1N=Nc1ccc(N=Nc2c(O)ccc3ccccc23)c(C)c1
inactive: [1] | [2] | [3] | [4] | [5] | [6] | [7] | [8] | [9] | [10] | [11] | [12] | [13]

C=Cc1c(C)c2cc3[nH]c(cc4nc(cc5nc(cc1[nH]2)C(C)=C5CCC(=O)O)C(CCC(=O)O)=C4C)c(C)c3C=C
inactive: [1] | [2] | [3] | [4] | [5] | [6] | [8] | [9] | [11] | [12] | [14]

CCCOc1ccc2nc(NC(=O)OC)[nH]c2c1
inactive: [1] | [2] | [3] | [4] | [5] | [6] | [15] | [7] | [8] | [9] | [11] | [12] | [14] | [16] | [13]

Cc1c(Cn2ccnc2)c2ccccc2n1CCC(=O)O
inactive: [1] | [2] | [3] | [4] | [5] | [6] | [15] | [7] | [9] | [11] | [12] | [14] | [16] | [13]

CC(O)C1CCCCC1 (stereo unspecified)
inactive: [1] | [2] | [3] | [4] | [5] | [6] | [15] | [7] | [8] | [9] | [10] | [11] | [12] | [14] | [16] | [13]

CC[C@@H]1C[C@H](N(Cc2cc(C(F)(F)F)cc(C(F)(F)F)c2)C(C)=O)c2cc(C(F)(F)F)ccc2N1C(=O)OC(C)C
inactive: [1] | [2] | [3] | [4] | [5] | [6] | [15] | [7] | [10] | [11] | [12] | [14] | [17] | [16] | [13]

CC(=O)/C(C)=C/C1C(C)=CCCC1(C)C (stereo unspecified)
inactive: [1] | [2] | [3] | [4] | [18] | [5] | [15] | [7] | [8] | [10] | [11] | [16] | [13]

C=C(C)C(=O)OCCN(C)C
inactive: [1] | [2] | [3] | [4] | [5] | [6] | [15] | [7] | [8] | [9] | [10] | [11] | [12] | [14] | [16] | [13]

O=S(=O)(O)c1ccc(O)c2ncccc12
inactive: [1] | [2] | [3] | [4] | [5] | [6] | [7] | [9] | [19] | [20] | [12] | [14] | [16] | [13]

C=CC[N+]1([C@H]2C[C@H]3[C@@H]4CC[C@H]5C[C@H](OC(C)=O)[C@@H](N6CCCCC6)C[C@]5(C)[C@H]4CC[C@]3(C)[C@H]2OC(=O)CC)CCCCC1
inactive: [1] | [2] | [3] | [4] | [18] | [6] | [15] | [7] | [8] | [9] | [10] | [11] | [12] | [14] | [17] | [16] | [13]

Cc1ccc(C(C)c2ccc(C)c(C)c2)cc1C
inactive: [1] | [2] | [3] | [4] | [5] | [6] | [15] | [7] | [10] | [11] | [12] | [14] | [17] | [16]

Nc1nc(CC(=O)O)cs1
inactive: [1] | [2] | [3] | [4] | [18] | [5] | [15] | [7] | [8] | [10] | [11] | [12] | [14] | [17] | [16] | [13]

Cn1c(N)nc2nc[nH]c2c1=O
inactive: [1] | [2] | [3] | [4] | [18] | [5] | [7] | [9] | [10] | [19] | [11] | [20] | [12] | [14] | [17] | [16] | [13]

CC[C@H](C)[C@H](N)C(=O)O
inactive: [1] | [2] | [3] | [4] | [18] | [15] | [7] | [9] | [11] | [12] | [14] | [17] | [16]

COC(=O)CSc1cc(N=c2sc(=O)n3n2CCCC3)c(F)cc1Cl
inactive: [1] | [2] | [3] | [4] | [5] | [6] | [15] | [7] | [10] | [19] | [20] | [12] | [14] | [17] | [16] | [13]

NC(N)=N/N=C/c1c(Cl)cccc1Cl
inactive: [1] | [2] | [3] | [4] | [5] | [6] | [15] | [7] | [9] | [11] | [12] | [17] | [16] | [13]

CCCCCCCCCCCCCCC1CO1 (stereo unspecified)
inactive: [1] | [2] | [3] | [4] | [18] | [5] | [15] | [7] | [8] | [10] | [11] | [12] | [14] | [17] | [16] | [13]

NCCCN(CCO)CCO
inactive: [1] | [2] | [3] | [4] | [5] | [6] | [15] | [7] | [8] | [10] | [11] | [12] | [14] | [17] | [16] | [13]
